Screens from PubChem.
ELG1 repair inh = inhibitors of ELG1-dependent DNA repair in HEK293T cells; HEK293T ELG1-luciferase reporter, luminescence, 16 h; DNA damage induced by 5-fluorouridine; Potency, µM (doses to about 46.1 µM), without a hit: top-dose activity change, negative = inhibition, most hits filed as inhibitors; 330,000 tested, 2.3% active; also: % is scaled to controls: 0 for no effect and ±100 for the full control effect; nearly all actives have a fitted effect of over 55% in size
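Quantitative HTS, concentration-response format. 2,000 cells/well co-treated with 5-fluorouridine and compound, 16 hr in 5% CO2 at 37 °C; ONE-Glo luminescence read after 30 min.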
KB-V1 MDR tox = KB-V1 MDR subline cytotoxicity; KB-V1 MDR cells viability, CellTiter-Glo, 72 h; Potency, µM (doses to about 46.1 µM), most hits filed as cytotoxic; 400,000 tested, 3.4% active; also: % is scaled to controls: 0 for no effect and ±100 for the full control effect; nearly all actives have a fitted effect of over 60% in size
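Drug-selected KB-V1 cells, grown in DMEM lacking phenol red with 10% FBS, receive compound titrations; after three days at 37 degrees C, surviving cell ATP is quantified by CellTiter-Glo luminescence and responses normalized and curve-fitted.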
KB-3-1 tox = kills parental KB-3-1 adenocarcinoma cells; KB-3-1 viability, CellTiter-Glo ATP luminescence, 72 h; Potency, µM (doses to about 46.1 µM), actives largely listed as cytotoxic; 400,000 tested, 1.4% active; also: % is scaled to controls: 0 for no effect and ±100 for the full control effect; nearly all actives have a fitted effect of over 60% in size
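Parental KB-3-1 adenocarcinoma cells in phenol-red-free DMEM with 10% FBS were pin-treated with compounds at several concentrations, incubated 72 h at 37 °C, and viability read by CellTiter-Glo luminescence; concentration-effect curves were fitted after normalization.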
SW480 rereplic = DNA re-replication induction in SW480 cells. SW480 DNA re-replication, Hoechst DNA content imaging, 48 h. Potency, µM (series often up to 46.1 µM), without a hit: at the highest dose re-replication activation, usual class: activators. AID 624297. 340,000 tested, 1.8% active; also: % of control where 0% means no effect; nearly all actives have a fitted effect of over 55% in size
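250 cells/well; 23 nL cpd via pin tool; 48 hr, 37 C, 5% CO2; Hoechst 40 min; imager read of total nuclear intensity, ex 405/em 500-530 nm.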
MCF10A rerep = DNA re-replication induction in MCF 10a cells | MCF 10A DNA re-replication, Hoechst nuclear intensity, 48 h | Potency, µM (highest dose often 46.1 µM), without a hit: top-dose activity, positive = re-replication, most hits filed as activators | 350,000 tested, 2.9% active | AID 624296; also: % of control where 0% means no effect; nearly all actives have a fitted effect of over 50% in size
* = called active by the depositor; i = inactive; ? = inconclusive; · = no result given; [ ] = dose if it differs, or a comment. In the library only some 8.1% were active in any assay of this set; here they are far more common. Calls follow the shape of the dose curve; as a rule, active = well fitted curve in the direction sought with a large enough effect; inconclusive = small, poorly fitted or top-dose-only effect, or another doubt; inactive = no such curve, though single readings can be large; an effect the other way counts as inactive or inconclusive. Potency is read from the fitted curve at half-maximal effect.

SMILES	ELG1 repair inh	KB-V1 MDR tox	KB-3-1 tox	SW480 rereplic	MCF10A rerep
O=C(O)c1cccc(NC(=O)C23CC4CC(C2)CC(n2cnc(Cl)n2)(C4)C3)c1	19%	?	i	-4%	1%
CN1CCc2c(sc(NC(=O)c3ccc(S(=O)(=O)N4CCCCCC4)cc3)c2C(N)=O)C1	10%	21µM*	i	17%	16µM*
Cc1cc(C(=O)CSc2nnc(-c3ccc(F)cc3)o2)c(C)n1CC1COc2ccccc2O1 (stereo unspecified)	-16%	i	i	8%	16µM*
CCc1ccc(NC(=O)CSc2c(C)cnc3c2c(=O)n(C)c(=O)n3C)cc1	·	i	i	·	·
Cc1ccc(C(=O)CSc2nnc(-c3ccco3)n2Cc2ccccc2)cc1	?	?	21µM*	2%	13%
COc1cccc(NC(=O)CN(C)C(C)C(=O)NC(=O)NC2CCCCC2)c1 (stereo unspecified)	-6%	i	i	-23%	?
O=C(CCS(=O)(=O)c1ccccc1)Nc1nnc(C(F)(F)F)s1	-23%	?	?	13µM*	23µM*
CN1CCN(CCCNC(=O)c2cc3c(-c4ccc(Cl)cc4)nn(C)c3s2)CC1	?	i	i	12%	?
COc1ccc(NC(=O)COC(=O)C2CCCN2C(=O)OC(C)(C)C)cc1Cl (stereo unspecified)	·	i	i	·	·
O=c1[nH]cnc2cc(-c3ccccc3)sc12	?	6.5µM*	16µM*	-5%	5%
CCCc1nc(SCC(=O)NC2CCCC2)c2ccccc2n1	-2%	i	i	-16%	?
CCN(CC)CCC(=O)N1c2ccccc2Sc2ccc(NC(=O)OC)cc21	9%	i	i	?	23µM*
COc1cc2cc(C(c3nnnn3C3CCCCC3)N(C)C3CCCCC3)c(=O)[nH]c2cc1OC (stereo unspecified)	?	23µM*	21µM*	14%	2%
CCOc1cc(/C=C2\CCn3c2nc2cc(Cl)ccc2c3=O)ccc1O	14%	i	i	10µM*	13µM*
Cc1cc(C)c(NC(=O)CSc2ccc(-c3ccccn3)nn2)c(C)c1	-24%	?	i	9%	11%
Cc1ccc(CC(=O)NNC(=O)c2ccncc2)cc1C	1%	i	i	-3%	0%
Cc1cc2nc(CCN(Cc3cccnc3)C(=S)Nc3ccccc3)[nH]c2cc1C	?	?	i	4%	16µM*
CCS(=O)(=O)N1Cc2ccccc2CC1C(=O)Nc1nc2ccccc2s1 (stereo unspecified)	?	16µM*	i	1%	17%
CN(C)/C=C/C(=O)c1ccccc1OCc1cnc(Cl)s1	2%	i	i	?	18µM*
O=C(O)c1nn(Cc2csc(-c3ccccc3)n2)c(=O)c2ccccc12	24%	i	i	15%	20%
Cc1ccccc1OCc1occc1C(=O)Nc1cccc(-n2cnnn2)c1	?	?	16µM*	-3%	-6%
C#Cc1ccc(CN2CCC(Oc3ccc(C(=O)NCc4ccccn4)cc3)CC2)cc1	-26%	·	·	-2%	?
COc1ccc(C(=O)Oc2cc(-c3ccc4c(c3)OCO4)cc(=O)c3c(C)oc(C)c23)cc1	·	i	i	·	·
COc1ccc(CN2CCN(c3ccc(F)cc3)CC2)c(OC)c1OC	4%	8.2µM*	?	?	-5%
CCOC(=O)/C(C#N)=C/c1ccc(OCC(=O)Nc2ccc(C)c(C)c2)c(OC)c1	3%	i	i	-5%	0%
SMILES	ELG1 repair inh	KB-V1 MDR tox	KB-3-1 tox	SW480 rereplic	MCF10A rerep
COc1ccc(N2CCN(C(=O)CN=C3NS(=O)(=O)C(c4ccc(C)cc4)=C3C)CC2)cc1	?	3.7µM*	i	-5%	-2%
CCCCCCCCSc1nnc(CSc2nc3nc(C)cc(C)n3n2)o1	4%	2.6µM*	?	-5%	?
COc1ccccc1C(=O)NC(=O)Nc1cccc(Cl)c1	?	i	i	-10%	1%
O=C(Nc1ccccc1N1CCOCC1)c1cc(-c2ccco2)nc2ccccc12	5.2µM*	?	?	3%	?
CCOC(=O)C1CCN(C(=O)c2ccc(S(=O)(=O)Nc3ccccc3OC)cc2)CC1	-10%	i	i	-5%	3%
CCn1c(SCC(=O)Nc2cc(C)on2)nnc1-c1ccccc1	-1%	i	i	-4%	-1%
O=C(c1cnn(-c2ccc(F)cc2)c1-n1cccc1)N1CCN(c2ccccc2)CC1	·	23µM*	?	·	·
COc1ccc(N2CCN(C(CNC(=O)C(=O)NCCc3ccccc3)c3cccnc3)CC2)cc1 (stereo unspecified)	·	i	i	·	·
O=C(Nc1ccc(F)cc1)C1CC(=O)n2cnnc2N1 (stereo unspecified)	3%	i	i	0.65µM*	-29%
Cc1cc2nc(-c3ccc(SCc4ccc(C(=O)O)cc4)nc3)[nH]c2cc1C	?	i	?	?	12%
COc1ccc(C(=O)/C(C#N)=N/Nc2cccc([N+](=O)[O-])c2)cc1	?	5.8µM*	?	?	?
CCCc1c(-c2cccc(F)c2)ncn1CCc1ccccc1OC	·	18µM*	?	·	·
COc1ccc(Nc2cc(C)c3cc(NC(=O)c4ccccc4Cl)ccc3n2)cc1	·	18µM*	i	·	·
COC(=O)C1=CN(c2ccc(F)cc2)C(N)=C(C#N)C1c1cccc(F)c1 (stereo unspecified)	·	8.2µM*	?	·	·
O=C(NCc1ccccc1)c1ccc(CS(=O)(=O)c2c(Cl)cccc2Cl)o1	·	i	i	·	·
COC1CCCN(C(=O)c2ccc(OC3CCN(S(=O)(=O)N(C)C)CC3)cc2)C1 (stereo unspecified)	?	?	i	5%	10%
CCOC(=O)N1CCN(C(=O)CN(c2ccc(C)cc2C)S(=O)(=O)c2ccccc2)CC1	·	i	i	·	·
O=C(CSc1nnc(-c2ccccc2)o1)NC1CCS(=O)(=O)C1 (stereo unspecified)	12%	i	i	0%	0%
Cn1c(=O)c2c(nc(NC3CCCCC3)n2CC(=O)C23CC4CC(CC(C4)C2)C3)n(C)c1=O	7.3µM*	?	i	1%	17%
CCOc1ccc(-c2cn3c(n2)sc2cc(C(=O)NCCc4ccc(OC)cc4OC)ccc23)cc1	·	i	i	·	·
COc1ccc(-c2nc(-c3ccccn3)ncc2S(C)(=O)=O)cc1	-9%	i	?	-3%	-15%
